{
  "source": "PubChem BioAssay",
  "key": {"[1]": {"assay": "compounds binding Alexa647 anti-His antibody – biochemical, small-molecule microarray, 635 nm fluorescence, artefact control for SMM control protein annotation, primary screen (AID 1128);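 further: score merges feature fluorescence with signal-to-noise for each printed compound spot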", "conditions": "higher = more signal"}, "[2]": {"test_system": "Human papillomavirus type 1a E7 protein (residues 1-88)", "assay": "HPV1a E7 small-molecule binders, primary screen, biochemical, small-molecule microarray, residues 1-88, 635 nm (AID 1129)", "conditions": "small-molecule microarray binding, fluorescence 635 nm; higher = more signal"}, "[3]": {"biological_target": "Focal adhesion kinase 1 (Homo sapiens) (UniProt Q05397)", "sequence (Q05397 whole entry, looked up)": "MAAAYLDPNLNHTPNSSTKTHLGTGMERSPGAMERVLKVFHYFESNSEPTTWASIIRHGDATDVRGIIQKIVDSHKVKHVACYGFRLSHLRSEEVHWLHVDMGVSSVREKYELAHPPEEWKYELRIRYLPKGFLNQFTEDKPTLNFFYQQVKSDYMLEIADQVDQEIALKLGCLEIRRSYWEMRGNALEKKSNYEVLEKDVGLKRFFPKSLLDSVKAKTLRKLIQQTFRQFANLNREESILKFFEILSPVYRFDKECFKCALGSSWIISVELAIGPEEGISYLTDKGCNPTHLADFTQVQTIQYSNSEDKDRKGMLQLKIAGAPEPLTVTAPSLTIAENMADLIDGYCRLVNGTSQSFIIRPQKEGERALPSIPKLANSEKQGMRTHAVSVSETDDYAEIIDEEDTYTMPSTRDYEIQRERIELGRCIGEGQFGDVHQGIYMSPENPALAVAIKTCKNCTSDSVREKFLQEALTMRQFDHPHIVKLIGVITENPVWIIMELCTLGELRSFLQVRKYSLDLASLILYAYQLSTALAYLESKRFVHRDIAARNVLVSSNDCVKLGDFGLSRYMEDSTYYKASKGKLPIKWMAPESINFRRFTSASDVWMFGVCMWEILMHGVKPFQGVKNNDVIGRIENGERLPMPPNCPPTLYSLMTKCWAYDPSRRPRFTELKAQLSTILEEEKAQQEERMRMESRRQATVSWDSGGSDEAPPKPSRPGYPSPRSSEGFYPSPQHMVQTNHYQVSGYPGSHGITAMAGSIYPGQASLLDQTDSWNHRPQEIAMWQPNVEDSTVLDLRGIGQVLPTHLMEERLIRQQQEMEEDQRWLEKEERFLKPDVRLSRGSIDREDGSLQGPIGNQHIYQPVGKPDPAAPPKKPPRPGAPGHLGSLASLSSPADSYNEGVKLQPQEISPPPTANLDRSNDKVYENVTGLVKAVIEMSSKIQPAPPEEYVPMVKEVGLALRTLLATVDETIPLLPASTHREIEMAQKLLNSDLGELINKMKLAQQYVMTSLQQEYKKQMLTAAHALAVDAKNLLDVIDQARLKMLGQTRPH", "assay": "PTK2 protein binding on printed compound slides – biochemical, small-molecule microarray, 635/667 nm fluorescence, BSA, DTT, primary screen (AID 1130);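 further: composite of spot emission at 667 nm and signal to noise over triplicate slides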", "conditions": "635 nm fluorescence, higher = more signal"}, "[4]": {"test_system": "Fibrinogen (Alexa647-labelled)", "assay": "Alexa647-fibrinogen binding to printed small molecules – biochemical, small-molecule microarray, 635/667 nm fluorescence, artefact control for SMM control-protein annotation, profiling panel (AID 1131);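 further: z-score merges 667 nm fluorescence with per-spot signal-to-noise over triplicate slides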", "conditions": "fibrinogen-A647 binding fluorescence, higher = more signal"}, "[5]": {"biological_target": "Follistatin (Homo sapiens) (UniProt P19883)", "sequence (P19883 whole entry, looked up)": "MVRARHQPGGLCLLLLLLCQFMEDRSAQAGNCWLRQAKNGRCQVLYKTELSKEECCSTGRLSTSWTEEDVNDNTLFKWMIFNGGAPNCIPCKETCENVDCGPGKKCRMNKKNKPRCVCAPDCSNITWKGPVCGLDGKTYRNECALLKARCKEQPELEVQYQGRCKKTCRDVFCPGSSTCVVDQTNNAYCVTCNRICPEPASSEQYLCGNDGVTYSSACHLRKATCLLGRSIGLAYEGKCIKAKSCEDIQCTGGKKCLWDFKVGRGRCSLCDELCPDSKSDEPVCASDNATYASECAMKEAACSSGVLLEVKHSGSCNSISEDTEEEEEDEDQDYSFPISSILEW", "assay": "FST protein binding to printed compounds – biochemical, small-molecule microarray, 635/667 nm fluorescence, primary screen (AID 1132)", "conditions": "635 nm fluorescence, higher = more signal"}, "[6]": {"biological_target": "Fibroblast growth factor 2 (Homo sapiens) (UniProt P09038)", "sequence (P09038 whole entry, looked up)": "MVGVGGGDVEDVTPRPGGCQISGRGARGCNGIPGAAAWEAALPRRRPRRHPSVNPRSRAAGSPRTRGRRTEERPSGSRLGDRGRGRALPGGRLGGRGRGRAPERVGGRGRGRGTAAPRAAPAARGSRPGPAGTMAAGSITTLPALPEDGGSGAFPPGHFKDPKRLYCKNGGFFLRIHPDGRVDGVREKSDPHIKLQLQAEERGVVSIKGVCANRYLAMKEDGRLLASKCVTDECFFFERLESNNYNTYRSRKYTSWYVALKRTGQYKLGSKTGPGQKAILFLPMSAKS", "assay": "basic fibroblast growth factor binding to printed compounds – biochemical, small-molecule microarray, 635/667 nm fluorescence, primary screen (AID 1133)", "conditions": "FGF2, fluorescence 635/667, higher = more signal"}, "[7]": {"assay": "JC-1 mitochondrial potential readout, lung cancer cells – cell-based, A549, JC-1 fluorescence, basal, 24 h, 100 nL, profiling panel (AID 1138);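 further: A549 lung adenocarcinoma cells under basal conditions with no added stimulus; test concentration not given here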", "conditions": "higher = more signal"}, "Lefty1": {"test_system": "Lefty1", "assay": "Lefty1 protein binding to printed compounds – biochemical, small-molecule microarray, 635/667 nm fluorescence, primary screen (AID 1139)", "conditions": "fluorescence 635/667, higher = more signal"}, "[8]": {"test_system": "wheat germ agglutinin (Triticum aestivum), Alexa647-labelled", "assay": "Alexa647-WGA lectin binding to printed small molecules – biochemical, small-molecule microarray, 635/667 nm fluorescence, artefact control for SMM control-protein annotation, profiling panel (AID 1140);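 further: score merges 667 nm feature emission with signal to noise over triplicate slides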", "conditions": "WGA-A647 binding, 635 nm fluorescence, higher = more signal"}, "[9]": {"biological_target": "Luciferin 4-monooxygenase (Photinus pyralis) (UniProt P08659)", "sequence (P08659 whole entry, looked up)": "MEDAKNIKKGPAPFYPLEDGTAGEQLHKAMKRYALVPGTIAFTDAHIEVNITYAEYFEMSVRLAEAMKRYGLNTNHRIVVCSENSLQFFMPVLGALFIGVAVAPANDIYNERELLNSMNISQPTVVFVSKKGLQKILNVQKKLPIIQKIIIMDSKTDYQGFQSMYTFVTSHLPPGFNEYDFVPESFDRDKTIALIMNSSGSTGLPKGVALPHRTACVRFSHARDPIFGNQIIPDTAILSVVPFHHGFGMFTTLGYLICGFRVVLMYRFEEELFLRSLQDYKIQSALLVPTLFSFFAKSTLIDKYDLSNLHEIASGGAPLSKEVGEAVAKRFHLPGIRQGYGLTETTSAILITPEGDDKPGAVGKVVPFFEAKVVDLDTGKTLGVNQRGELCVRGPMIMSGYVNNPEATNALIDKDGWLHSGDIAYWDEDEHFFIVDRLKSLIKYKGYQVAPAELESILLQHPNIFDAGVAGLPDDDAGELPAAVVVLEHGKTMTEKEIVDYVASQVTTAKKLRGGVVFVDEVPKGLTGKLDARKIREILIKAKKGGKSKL", "assay": "inhibition of purified Photinus pyralis luciferase – biochemical, luminescence, purified enzyme, 2006 set, primary screen (AID 1141);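 further: cell-free assay with purified firefly luciferase at 100 ng per well in PBS; test concentration not given here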", "conditions": "purified firefly luciferase, SteadyGlo luminescence, 30 min; higher = more signal, called active from +8 up or from −8 down"}, "[10]": {"test_system": "Wnt5a (protein binding on small-molecule microarray)", "assay": "small molecules binding Wnt5a protein – biophysical, small-molecule microarray, 635/667 nm fluorescence, primary screen (AID 1142);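 further: fluorescence read at 667 nm with signal to noise per printed feature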", "conditions": "635 nm fluorescence, higher = more signal"}, "[11]": {"assay": "ATP-based viability of Huh7 replicon cells – cell-based, CellTiter-Glo luminescence, basal, 48 h, cytotoxicity control for HCV replication inhibitor project, primary screen (AID 1143);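 further: Huh7 hepatoma cells carrying a hepatitis C replication reporter with no stimulus; test concentration not given here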", "conditions": "higher = more signal, called active from +8 up or from −8 down"}, "[12]": {"assay": "Pseudomonas biofilm growth suppression – PAO1 strain, BacTiter-Glo luminescence, LB-PBS, primary screen (AID 1144)", "conditions": "P. aeruginosa PAO1 biofilm, 12 h, higher = more signal"}, "[13]": {"assay": "basal CRE-LacZ reporter activity in PC12 – cell-based, unstimulated, primary screen (AID 1145)", "conditions": "no forskolin, luminescence, 4.5 h, higher = more signal, called active from +8 up or from −8 down"}, "[14]": {"assay": "forskolin-driven CRE-LacZ activity in PC12 – cell-based, CRE-LacZ reporter, forskolin-stimulated, primary screen (AID 1146);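 further: beta-galactosidase reporter signal reflecting CREB driven transcription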", "conditions": "luminescence, 4.5 h, higher = more signal, called active from +8 up or from −8 down"}, "[15]": {"biological_target": "Streptavidin (Streptomyces avidinii) (UniProt P22629)", "sequence (P22629 whole entry, looked up)": "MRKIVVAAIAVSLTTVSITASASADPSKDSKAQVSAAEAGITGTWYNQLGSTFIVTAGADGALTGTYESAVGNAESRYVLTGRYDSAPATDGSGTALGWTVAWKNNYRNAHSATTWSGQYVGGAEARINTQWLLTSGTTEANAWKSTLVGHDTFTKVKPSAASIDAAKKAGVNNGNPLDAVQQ", "assay": "compounds binding control protein streptavidin – biophysical, small-molecule microarray, 635/667 nm fluorescence, artefact control for SMM compound annotation, primary screen (AID 1147);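 further: signal reflects streptavidin binding to arrayed compounds as a control protein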", "conditions": "higher = more signal"}, "[16]": {"assay": "probe aInhba binding on compound microarray – biochemical, small-molecule microarray, 635/667 nm fluorescence, primary screen (AID 1148);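 further: score merges 667nm spot fluorescence with signal-to-noise for antibody binding to printed compounds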", "conditions": "higher = more signal"}, "Torsin-1A (Homo sapiens) [17]": {"biological_target": "Torsin-1A (Homo sapiens) (UniProt O14656)", "sequence (O14656 whole entry, looked up)": "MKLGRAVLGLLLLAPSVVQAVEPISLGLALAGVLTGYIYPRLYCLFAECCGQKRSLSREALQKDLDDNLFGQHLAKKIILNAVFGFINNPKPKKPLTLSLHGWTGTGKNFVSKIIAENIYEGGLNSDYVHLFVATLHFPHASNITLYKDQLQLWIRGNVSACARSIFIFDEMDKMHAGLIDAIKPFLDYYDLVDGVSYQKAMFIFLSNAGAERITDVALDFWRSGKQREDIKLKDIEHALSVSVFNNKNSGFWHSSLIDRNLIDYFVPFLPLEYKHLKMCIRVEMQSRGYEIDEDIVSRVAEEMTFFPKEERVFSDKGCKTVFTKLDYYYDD", "assay": "TOR1A wild-type binding on microarray – cell lysate, small-molecule microarray, lysate, 635/667 nm, primary screen (AID 1149)", "conditions": "COS7 hTOR1A-WT lysate, 635 nm fluorescence, higher = more signal"}, "Torsin-1A (Homo sapiens) [18]": {"biological_target": "Torsin-1A (Homo sapiens) (UniProt O14656)", "assay": "torsin A mutant lysate binding on microarrays – cell lysate, small-molecule microarray, COS7 lysate, 635/667 nm fluorescence, primary screen (AID 1150);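 further: score pools 667 nm emission and signal to noise measuring lysate protein binding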", "conditions": "COS7 hTOR1A mutant lysate, 635 nm fluorescence, higher = more signal"}, "[19]": {"test_system": "Sonic hedgehog protein (Shh)", "assay": "Sonic hedgehog microarray binding compounds – biochemical, small-molecule microarray, 635/667 nm fluorescence, primary screen (AID 1151);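 further: score combines spot fluorescence intensity with signal-to-noise across triplicate slides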", "conditions": "635 nm fluorescence, higher = more signal"}},
  "note": "Activity calls are given as the source filed them. Unless noted, how the calls were made is not given here.",
  "data": [
    {"smiles": "CC1(C)OCC(C(O)C2=CCCCC2=O)CO1", "note": "(stereo not given)", "values": [
      {"measurement": "composite z-score", "setting": "[1]", "value": 0.485},
      {"measurement": "composite z-score", "setting": "[2]", "value": 0.279},
      {"measurement": "composite z-score", "setting": "[3]", "value": 0.0102},
      {"measurement": "composite z-score", "setting": "[4]", "value": 0.945},
      {"measurement": "composite z-score", "setting": "[5]", "value": 0.97},
      {"measurement": "composite z-score", "setting": "[6]", "value": 0.938},
      {"measurement": "z-score", "setting": "[7]", "value": -0.867},
      {"measurement": "composite z-score", "setting": "Lefty1", "value": 1.33},
      {"measurement": "composite z-score", "setting": "[8]", "value": 0.731},
      {"measurement": "z-score", "setting": "[9]", "value": "0.114 (inactive)"},
      {"measurement": "composite z-score", "setting": "[10]", "value": 0.24},
      {"measurement": "z-score", "setting": "[11]", "value": "0.956 (inactive)"},
      {"measurement": "z-score", "setting": "[12]", "value": "-0.432 (inactive)"},
      {"measurement": "z-score", "setting": "[13]", "value": "-0.431 (inactive)"},
      {"measurement": "z-score", "setting": "[14]", "value": "0.476 (inactive)"},
      {"measurement": "composite z-score", "setting": "[15]", "value": 0.412},
      {"measurement": "composite z-score", "setting": "[16]", "value": -0.133},
      {"measurement": "composite z-score", "setting": "Torsin-1A (Homo sapiens) [17]", "value": 0.429},
      {"measurement": "composite z-score", "setting": "Torsin-1A (Homo sapiens) [18]", "value": 0.803},
      {"measurement": "composite z-score", "setting": "[19]", "value": 1.5}
    ]},
    {"smiles": "CCOC(=O)[C@H](Cc1ccccc1)NC(=O)CCC1CC(OC(=O)NCc2ccc3c(c2)OCO3)CC2(CCCC(COC(=O)NCc3cccc(C(F)(F)F)c3)O2)O1", "note": "(stereo not given in full)", "values": [
      {"measurement": "composite z-score", "setting": "[1]", "value": 1},
      {"measurement": "composite z-score", "setting": "[2]", "value": 0.355},
      {"measurement": "composite z-score", "setting": "[3]", "value": -0.15},
      {"measurement": "composite z-score", "setting": "[4]", "value": -0.416},
      {"measurement": "composite z-score", "setting": "[5]", "value": 0.916},
      {"measurement": "composite z-score", "setting": "[6]", "value": 1.01},
      {"measurement": "z-score", "setting": "[7]", "value": -0.659},
      {"measurement": "composite z-score", "setting": "Lefty1", "value": 0.955},
      {"measurement": "composite z-score", "setting": "[8]", "value": 0.229},
      {"measurement": "z-score", "setting": "[9]", "value": "0.794 (inactive)"},
      {"measurement": "composite z-score", "setting": "[10]", "value": -0.0271},
      {"measurement": "z-score", "setting": "[11]", "value": "-2.72 (inactive)"},
      {"measurement": "z-score", "setting": "[12]", "value": "-0.518 (inactive)"},
      {"measurement": "z-score", "setting": "[13]", "value": "-0.618 (inactive)"},
      {"measurement": "z-score", "setting": "[14]", "value": "-0.0205 (inactive)"},
      {"measurement": "composite z-score", "setting": "[15]", "value": 0.0284},
      {"measurement": "composite z-score", "setting": "[16]", "value": 0.0448},
      {"measurement": "composite z-score", "setting": "Torsin-1A (Homo sapiens) [17]", "value": 0.0337},
      {"measurement": "composite z-score", "setting": "Torsin-1A (Homo sapiens) [18]", "value": 0.134},
      {"measurement": "composite z-score", "setting": "[19]", "value": 1.17}
    ]},
    {"smiles": "COc1ccc(-c2ccc3c(n2)CCCN3CC(O)CN2CCCc3nc(C)c(C)cc32)cc1", "note": "(stereo not given)", "values": [
      {"measurement": "composite z-score", "setting": "[1]", "value": 2.62},
      {"measurement": "composite z-score", "setting": "[2]", "value": 0.478},
      {"measurement": "composite z-score", "setting": "[3]", "value": 0.351},
      {"measurement": "composite z-score", "setting": "[4]", "value": 0.733},
      {"measurement": "composite z-score", "setting": "[5]", "value": 1},
      {"measurement": "composite z-score", "setting": "[6]", "value": 0.62},
      {"measurement": "z-score", "setting": "[7]", "value": 1.7},
      {"measurement": "composite z-score", "setting": "Lefty1", "value": 1.05},
      {"measurement": "composite z-score", "setting": "[8]", "value": 1.03},
      {"measurement": "z-score", "setting": "[9]", "value": "-1.2 (inactive)"},
      {"measurement": "composite z-score", "setting": "[10]", "value": 0.268},
      {"measurement": "z-score", "setting": "[11]", "value": "-0.154 (inactive)"},
      {"measurement": "z-score", "setting": "[12]", "value": "-0.0522 (inactive)"},
      {"measurement": "z-score", "setting": "[13]", "value": "-0.0779 (inactive)"},
      {"measurement": "z-score", "setting": "[14]", "value": "0.536 (inactive)"},
      {"measurement": "composite z-score", "setting": "[15]", "value": 1.52},
      {"measurement": "composite z-score", "setting": "[16]", "value": 0.276},
      {"measurement": "composite z-score", "setting": "Torsin-1A (Homo sapiens) [17]", "value": 0.785},
      {"measurement": "composite z-score", "setting": "Torsin-1A (Homo sapiens) [18]", "value": 1.15},
      {"measurement": "composite z-score", "setting": "[19]", "value": 1.19}
    ]},
    {"smiles": "CCCCCCc1nc(CCCc2cc3c(c(CCCCCC)n2)[Si](C(C)C)(C(C)C)O[C@H]3c2ccccc2)cc2c1[Si](C(C)C)(C(C)C)O[C@H]2c1ccccc1", "values": [
      {"measurement": "composite z-score", "setting": "[1]", "value": -0.246},
      {"measurement": "composite z-score", "setting": "[2]", "value": -0.526},
      {"measurement": "composite z-score", "setting": "[3]", "value": -0.43},
      {"measurement": "composite z-score", "setting": "[4]", "value": -1.19},
      {"measurement": "composite z-score", "setting": "[5]", "value": 0.385},
      {"measurement": "composite z-score", "setting": "[6]", "value": -0.0811},
      {"measurement": "z-score", "setting": "[7]", "value": 0.669},
      {"measurement": "composite z-score", "setting": "Lefty1", "value": 0.778},
      {"measurement": "composite z-score", "setting": "[8]", "value": -0.0778},
      {"measurement": "z-score", "setting": "[9]", "value": "0.733 (inactive)"},
      {"measurement": "composite z-score", "setting": "[10]", "value": -0.0661},
      {"measurement": "z-score", "setting": "[11]", "value": "-0.636 (inactive)"},
      {"measurement": "z-score", "setting": "[12]", "value": "0.182 (inactive)"},
      {"measurement": "z-score", "setting": "[13]", "value": "-0.0106 (inactive)"},
      {"measurement": "z-score", "setting": "[14]", "value": "-0.222 (inactive)"},
      {"measurement": "composite z-score", "setting": "[15]", "value": 0.0479},
      {"measurement": "composite z-score", "setting": "[16]", "value": -0.0972},
      {"measurement": "composite z-score", "setting": "Torsin-1A (Homo sapiens) [17]", "value": -0.285},
      {"measurement": "composite z-score", "setting": "Torsin-1A (Homo sapiens) [18]", "value": -0.0949},
      {"measurement": "composite z-score", "setting": "[19]", "value": 0.406}
    ]}
  ]
}
